# Data taken from the supplement of paper PMC6555819.
# Test system: PPARg:RXRa DBDmut IVT, anti-RXR (DBD mutation: RXRa K156A/R161A, NR concentration 270 nM, RXRa partner concentration 90 nM)
# Experiment: PBM binding z-score (relative to random genomic background probes); higher = stronger binding; sequences stand for … in GC…GCGATTGACAGCGTAGAATGAAGG
# Method in brief: (§1)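 Binding buffer was PBS pH 7.4 with 2% milk, 0.02% Triton X-100, 1 mM DTT, 0.2 mg/mL BSA and 0.4 mg/ml salmon testes DNA. In it, ligand-free nuclear receptor dimers were incubated 1 h on custom Agilent 4×180K protein-binding microarrays carrying double-stranded probes. Antibodies against each partner (one per run) detected binding, and z-scores were calculated against random background probes after regression normalization of scanned fluorescence.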
row,Sequence,PBM binding z-score
1,TCTTGTAGATCAAACGTTAAGAAAGCCGAAGCCT,2.23
2,GATACAGGGTCAGCTAGATGCCAGAGTATGGAAA,1.35
3,CGTACAGGGTCAGCTAGGCCAGAGTAGGGACGGC,1.75
4,ATCGAAAGGTCGAGGTGAGTCTAGAGAAAGGGAA,0.536
5,TATAGTTGGTCACGGAGGTCACACACGACGGGTA,1.03
6,CGAACGAGGGCATGAGTTGATAGTAAATGCCGAT,3.01
7,CCTACTGAGCCAAGGTCATTGATCAGTCAAAGCA,0.598
8,ATCTCTTGGTAAAGATAGTTCAGTGAATGCAAAT,-0.0767
9,TCTATTAGTTGAGTAGGGCAACCGAAACAGCGGA,2.19
10,TCATATAGGTAATACTGGTGAAAGTCGGCATCTA,3.8
11,GGAAAGAGGGCATTCGAGTTGATAGCATGGCGAT,2.82
12,TCTTGTATATCAATAGAGGTTAAGAAAGTGCGCT,1.98
13,TCTCGGAGGACAAGAAAGGTCAGAGCTCGACATC,1.37
14,CCTATTAGTTGACTATAAGGGCAACCGAAGCTCG,0.032
15,AGAACGAGGGCACGCTGAGTTGATAGGAGAGTAG,3.83
16,ACTATTAGTTGAGACGAGGGAAACCGATAGGTTG,0.0625
17,GGAACGAGGGCAAGTTGAGAGCAGAGTTTGATGG,3.69
18,CGTCAAAGTTCAATTAAGGTAACGTAAAGCACGC,0.465

# Test system: PPARg:RXRa IVT, anti-PPARg (NR concentration 270 nM, RXRa partner concentration 90 nM)
# Experiment: as above
# Method in brief: as §1
row,Sequence,PBM binding z-score
1,CCTACTGGGCCATTCAGAGGTCATTTATCATATG,4.38
2,CCGAGTAGCTTATGGGGCATTCAGGCAACGGTGA,0.117
3,CCTACTGGGCCATTTAGAGGTCATTGATCATATG,4.32
4,CGAACGAGGGCATGAGTTGGTAGCAAATGCCGAT,1.66
5,TATACAGGTTCAAAGGCCAGAGTACGAATGTCGA,1.44
6,CCGACTCGGGCAAGGTTACCATAACGCACAGCCA,0.196
7,CCTACCGGGCCACGAAAGGTCATTGATTCAGTGA,2.28
8,TGAATGAGGTTAAAGATCAGAGAACGTGGCGTCG,3.53
9,TCCGCTAGGTCAACGATGGTCAGCTAATCTGCTA,3.71
10,GCGACTGGGGCAAAGCAGGTTACCAAAAGGTTGG,3.6
11,CCTACTGGGCCATCAGGTAATTGATATCAACGTT,4.05
12,TCATATAAGTAAATGCTAGGTGAAAGTCCGATCT,0.569
13,CCGAGTAGGTTATGGGGCACTCAGGCAACGGTGA,3.7
14,TCTTGTAGATCATTAGAGGTTAAGAAAGTGCGCT,1.01
15,ATATGTAGGTTAAGGGTCATTGAGGTTGGTTCGC,7.77
16,ACTAGCAGGCCAAGGGGCACTCAAGATTAGTCCG,1.41
17,TAGCCGAGGTCAGATCGGGCCAGTATACGCTATA,2.23
18,GCGACAGGGGCAAAGCAGGTTACCATAAGGTTGG,0.684
19,CCTTACGGGTCACTGATAGGTTATAGCATTTGGA,3.73
20,CCTACTGGGCCCCGAAAGGTCATTGATTCAGTGA,2.11

row,Sequence,PBM binding z-score
1,ACTATTAGTTGACATAGGGCAACCGATACGACGC,0.742
2,CTTGCTAGGTCATGGTCAGCTAATCTACAGTATG,4.72
3,TCTTGTAGATCAAACGTTAAGAAAGCCGAAGCCT,0.376
4,GATACAGGGTCAGCTAGATGCCAGAGTATGGAAA,2.42
5,CGTACAGGGTCAGCTAGGCCAGAGTAGGGACGGC,2.64
6,ATCGAAAGGTCGAGGTGAGTCTAGAGAAAGGGAA,2.56
7,TATAGTTGGTCACGGAGGTCACACACGACGGGTA,4.52
8,CGAACGAGGGCATGAGTTGATAGTAAATGCCGAT,1.98
9,CCTACTGAGCCAAGGTCATTGATCAGTCAAAGCA,0.834
10,ATCTCTTGGTAAAGATAGTTCAGTGAATGCAAAT,0.448
11,TCTATTAGTTGAGTAGGGCAACCGAAACAGCGGA,2.75
12,TCATATAGGTAATACTGGTGAAAGTCGGCATCTA,2.46
13,GGAAAGAGGGCATTCGAGTTGATAGCATGGCGAT,1.52
14,TCTTGTATATCAATAGAGGTTAAGAAAGTGCGCT,1.05
15,TCTCGGAGGACAAGAAAGGTCAGAGCTCGACATC,0.954
16,CCTATTAGTTGACTATAAGGGCAACCGAAGCTCG,0.399
17,AGAACGAGGGCACGCTGAGTTGATAGGAGAGTAG,3.7
18,ACTATTAGTTGAGACGAGGGAAACCGATAGGTTG,-0.339
19,GGAACGAGGGCAAGTTGAGAGCAGAGTTTGATGG,2.7
20,CGTCAAAGTTCAATTAAGGTAACGTAAAGCACGC,2
